Experimental data: PubChem BioAssay (NCI)
This is part of a sample that, as a whole, favours compounds with a hit. Of some 83,000 tested, about 20% had one in any assay.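 Cells were grown in 96-well plates and exposed to the test compound at a single concentration for 48 hours; results are reported as percent growth, with values below 10 considered active.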 Unmarked numbers belong to inactive results. The source made the active and inactive calls.

System: DU-145 prostate
Test: NCI-60 one-dose screen, 48 h (100 = growth as untreated, 0 = no growth, -100 = all killed)
Conditions: 10 µM unless noted

Compound | growth
COc1cc2c(cc1O)[C@@]1(C)[C@H](c3ccccc3Br)OC(=O)N1CC2 | 101%
CC1(C)CC[C@]2(C(=O)O)CC[C@]3(C)C(=CC[C@@H]4[C@@]5(C)C[C@@H](Cc6cn([C@@H]7O[C@H](CO)[C@@H](O)[C@H](O)[C@H]7O)nn6)[C@H](O)C(C)(C)[C@@H]5CC[C@]43C)[C@@H]2C1 | 112%
COc1cccc(Nc2ccnc3[nH]c4ccc([N+](=O)[O-])cc4c23)c1 | 76.9%
N#Cc1c(NC(=O)c2cccs2)[n+]([O-])c2ccc(Cl)cc2[n+]1[O-] | 121%
O=C1Nc2ccc(F)cc2/C1=N/c1nnc(Sc2ccccc2)s1 | 105%
COc1ccc(/C=C/C(=O)c2ccc(NC(=O)CSc3nnc(-c4cc(-c5ccccc5)nc5ccccc45)n3-c3ccccc3)cc2)cc1 | 94.9%
CCN1C(=O)N(CC)C2C1NN=C1SCC(=O)N12 (configuration not stated) | 101%
CC(=O)N/C(=C1/OC(C(O)C(O)C(O)CO)CN1C)[P+](c1ccccc1)(c1ccccc1)c1ccccc1 (configuration not stated) | 105%
CCOC(=O)Nc1nc2ccc(SCC(C)C)cc2s1 | 42.2%
NNC(=S)N/N=C/c1ccccn1 | 34.5%
Cc1[nH]c(/C=C/C(=O)c2ccc(C(F)(F)F)c(F)c2)c(C)c1C(=O)NCC(C)C | 101%
N#Cc1c(N2CCOCC2)nc(=S)[nH]c1-c1ccccc1 | 87.6%
Cc1cc(N2CCCCC2)nc(N2CCN(CC(=O)Nc3ccc4c(ccn4Cc4ccccc4)c3)CC2)n1 | 79.6%
CC(C)c1ccc(C(=O)Nc2sc3cc(O)ccc3c2C#N)cc1 | 50.5%
O=C(/C=C/C12c3ccccc3C(c3ccccc31)C1C(=O)NC(=O)C12)c1ccccn1 (configuration not stated) | 15.3%
CC(C)CSc1oc(-c2ccccc2)nc1S(=O)(=O)c1ccccc1 | 99.3%
O=C(/C=C/c1ccc(Br)cc1)c1ccc(-n2cc(CN3CCN(c4cc5c(cc4F)c(=O)c(C(=O)O)cn5C4CC4)CC3)nn2)cc1 | 78.9%
Nc1c(C(=O)Nc2ccncc2)sc2nc3c(cc12)CCCCC3 | 89.2%
O=C(CCCCCCN1CC(=O)N2[C@@H](C3CCCCC3)c3[nH]c4ccccc4c3C[C@H]2C1=O)NO | 80%
COc1ccc2[nH]cc(-c3nc(-c4cn(C)c5ccncc45)cs3)c2c1 | 2.58% (active)
O=C(/C=C\c1ccco1)/C=C/c1ccco1 | 106%
O=C1NC(=C(Cl)Cl)/C(=N/S(=O)(=O)N2CCCCC2)N1 | 101%
COc1ccc(C2=Nc3c(N)ncnc3NC(c3cccc(Nc4ccnc5cc(C(F)(F)F)ccc45)c3)C2)cc1 (configuration not stated) | 80.2%
CC(C)(CO)N(CCO)CCO | 118%
CCOC(=O)c1c(C)c2c(n1C)CSc1cc(S(=O)(=O)c3ccccc3)c(=O)[nH]c1-2 | 25.8% [100 µM]
Clc1ccc(-c2cn3ccsc3n2)c(Cl)c1Cl | 76.2%
CS(=O)(=O)Cc1cnc(C2OCCO2)s1 | 106%

System: K-562 leukemia
Test: as above
Conditions: 10 µM unless noted

Compound | growth
O=c1ccc2nc(C(F)(F)F)nn(-c3ccccc3)c-2c1 | -35.1% (active)
O=P(O)(O)OCC1OC(n2cnc3c(NCc4ccccc4)ncnc32)C(O)C1O (configuration not stated) | 60.8%
Cc1cc2nc(-c3c(-c4ccc(F)cc4)nc4sccn34)[nH]c2cc1C | 94.1%
CCOC(=O)N1CCN(S(=O)(=O)c2oc(-c3ccc(Cl)cc3)nc2C#N)CC1 | 9.23% (active)
CCCCCCCCn1ccc2cc(NC(=O)Cn3cc(CN4CCN(CC)CC4)nn3)ccc21 | 3.41% (active)
CC12CCC(/C(=C/NNc3ccc([N+](=O)[O-])cc3[N+](=O)[O-])C1=O)C2(C)C (configuration not stated) | 77.9%
COc1ccc(/C(C)=C(\c2ccc(OCCN3CCCCCC3)cc2)c2ccc(OC(=O)c3ccccc3)cc2)cc1 | 1.82% (active)
O=C(N/N=C/c1ccc([N+](=O)[O-])cc1)c1ccc2nc(-c3ccc(Cl)cc3)[nH]c2c1 | 9.68% (active)
COc1cc(/C=C\c2cc(/C=C\c3ccc(O)c(OC)c3)n(C(=O)CNc3ccc(Cl)cc3)n2)ccc1O | 6.99% (active)
CN(C)c1ccc(-c2cc(-c3ccc(Nc4nc(Nc5ccc(Cl)cc5)nc(Nc5ccc(Cl)cc5)n4)cc3)nc(N)c2C#N)cc1 | 68.4%
Nc1ccc([N+](=O)[O-])cc1N=C/C=C/c1ccccc1 | 29.5%
Cc1nc2sc(C(=O)Nc3cccc(Cl)c3)c(N)c2cc1C(O)c1ccccc1 (configuration not stated) | 6.94% (active)
COc1cc(C2=NN(C(C)=O)C(c3ccc(N(C)C)cc3)C2)cc(OC)c1OC (configuration not stated) | 81.7%
COc1cc2c(cc1O)[C@@]1(C)[C@H](c3ccccc3Br)OC(=O)N1CC2 | 75%
CC1(C)CC[C@]2(C(=O)O)CC[C@]3(C)C(=CC[C@@H]4[C@@]5(C)C[C@@H](Cc6cn([C@@H]7O[C@H](CO)[C@@H](O)[C@H](O)[C@H]7O)nn6)[C@H](O)C(C)(C)[C@@H]5CC[C@]43C)[C@@H]2C1 | 90%
COc1cccc(Nc2ccnc3[nH]c4ccc([N+](=O)[O-])cc4c23)c1 | 19%
N#Cc1c(NC(=O)c2cccs2)[n+]([O-])c2ccc(Cl)cc2[n+]1[O-] | 106%
O=C1Nc2ccc(F)cc2/C1=N/c1nnc(Sc2ccccc2)s1 | 79.7%
COc1ccc(/C=C/C(=O)c2ccc(NC(=O)CSc3nnc(-c4cc(-c5ccccc5)nc5ccccc45)n3-c3ccccc3)cc2)cc1 | 88.8%
CCN1C(=O)N(CC)C2C1NN=C1SCC(=O)N12 (configuration not stated) | 47.9%

Compound | growth
CC(=O)N/C(=C1/OC(C(O)C(O)C(O)CO)CN1C)[P+](c1ccccc1)(c1ccccc1)c1ccccc1 (configuration not stated) | 97.6%
CCOC(=O)Nc1nc2ccc(SCC(C)C)cc2s1 | 18%
NNC(=S)N/N=C/c1ccccn1 | 19.4%
Cc1[nH]c(/C=C/C(=O)c2ccc(C(F)(F)F)c(F)c2)c(C)c1C(=O)NCC(C)C | 101%
N#Cc1c(N2CCOCC2)nc(=S)[nH]c1-c1ccccc1 | 93.4%
Cc1cc(N2CCCCC2)nc(N2CCN(CC(=O)Nc3ccc4c(ccn4Cc4ccccc4)c3)CC2)n1 | 35.4%
CC(C)c1ccc(C(=O)Nc2sc3cc(O)ccc3c2C#N)cc1 | 13.8%
O=C(/C=C/C12c3ccccc3C(c3ccccc31)C1C(=O)NC(=O)C12)c1ccccn1 (configuration not stated) | 8.81% (active)
CC(C)CSc1oc(-c2ccccc2)nc1S(=O)(=O)c1ccccc1 | 92.4%
O=C(/C=C/c1ccc(Br)cc1)c1ccc(-n2cc(CN3CCN(c4cc5c(cc4F)c(=O)c(C(=O)O)cn5C4CC4)CC3)nn2)cc1 | 51.5%
Nc1c(C(=O)Nc2ccncc2)sc2nc3c(cc12)CCCCC3 | 51.8%
O=C(CCCCCCN1CC(=O)N2[C@@H](C3CCCCC3)c3[nH]c4ccccc4c3C[C@H]2C1=O)NO | 31.1%
COc1ccc2[nH]cc(-c3nc(-c4cn(C)c5ccncc45)cs3)c2c1 | -26.3% (active)
O=C(/C=C\c1ccco1)/C=C/c1ccco1 | 111%
O=C1NC(=C(Cl)Cl)/C(=N/S(=O)(=O)N2CCCCC2)N1 | -51.6% (active)
COc1ccc(C2=Nc3c(N)ncnc3NC(c3cccc(Nc4ccnc5cc(C(F)(F)F)ccc45)c3)C2)cc1 (configuration not stated) | 15.5%
CC(C)(CO)N(CCO)CCO | 101%
CCOC(=O)c1c(C)c2c(n1C)CSc1cc(S(=O)(=O)c3ccccc3)c(=O)[nH]c1-2 | 31% [100 µM]
Clc1ccc(-c2cn3ccsc3n2)c(Cl)c1Cl | 73.1%
CS(=O)(=O)Cc1cnc(C2OCCO2)s1 | 125%
